Source: PubChem BioAssay AID1159580 (chemical genetic matrix, 2015)
“And” between values parts separate entries of the source, which are not always exact repeats. Identical values can stand only once. About 2,000 (36%) of roughly 5,500 compounds were called active. Not shown: some 18% with an inconclusive outcome. Rule as the data show it: active = normalized growth mostly below about 0.91 (no sharp cut-off); inconclusive = no clear call, values can overlap the other calls; inactive = mostly above about 0.92. This is one part of the list.

Assay: chemical genetic growth profiling, strain panel (AID 1159580);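 also: tested at 20 µM; growth read once vehicle control cultures reached saturation at 30 °C; 1 = growth at the plate median or of vehicle wells; lower values mean less growth of the strain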
Details: S. cerevisiae deletion strains, growth OD

Measured: normalized growth

COc1ccc(OC)c(C(O)CNC(=O)CN)c1 (stereo not given)
inactive: locus YAL021C, strain ccr4, active compounds read low 0.984 | locus YAL026C, strain drs2, active compounds read low 1 | locus YAL030W, strain snc1, active compounds read low 1.01 | locus YBL061C, strain skt5, active compounds read low 1.01 | locus YBR009C, strain hhf1, active compounds read low 1 | locus YBR021W, strain FUR4, active compounds read low 1.02 | locus YBR023C, strain chs3, active compounds read low 1 | locus YBR171W, strain sec66, active compounds read low 1.02 | locus YBR229C, strain ROT2, active compounds read low 0.961 | locus YBR231C, strain swc5, active compounds read low 1 | locus YBR279W, strain paf1, active compounds read low 1.01 | locus YCL011C, strain gbp2, active compounds read low 1.01 | locus YCL016C, strain dcc1, active compounds read low 1.01 | locus YCL029C, strain bik1, active compounds read low 0.987 | locus YCL061C, strain MRC1, active compounds read low 1.01 | locus YCL069W, strain vba3, active compounds read low 1.01 | locus YCR088W, strain abp1, active compounds read low 0.996 | locus YDL005C, strain med2, active compounds read low 1 | locus YDL035C, strain GPR1, active compounds read low 0.986 | locus YDL040C, strain nat1, active compounds read low 0.997 | locus YDL074C, strain BRE1, active compounds read low 0.962 | locus YDL101C, strain DUN1, active compounds read low 0.987 | locus YDL134C, strain PPH21, active compounds read low 1 | locus YDL185W, strain tfp1, active compounds read low 0.979 | locus YDL192W, strain arf1, active compounds read low 0.964 | locus YDR001C, strain nth1, active compounds read low 0.997 | locus YDR069C, strain doa4, active compounds read low 1 | locus YDR101C, strain arx1, active compounds read low 0.98 | locus YDR137W, strain rgp1, active compounds read low 1.01 | locus YDR150W, strain NUM1, active compounds read low 0.993 | locus YDR159W, strain sac3, active compounds read low 0.989 | locus YDR162C, strain NBP2, active compounds read low 0.983 | locus YDR195W, strain ref2 0.977 | locus YDR297W, strain sur2, active compounds read low 1 | locus YDR318W, strain mcm21, active compounds read low 0.982 | locus YDR334W, strain swr1, active compounds read low 1.01 | locus YDR335W, strain msn5, active compounds read low 1 | locus YDR388W, active compounds read low 0.983 | locus YDR392W, strain spt3, active compounds read low 1.02 | locus YDR502C, strain sam2, active compounds read low 0.981 | locus YEL003W, strain gim4, active compounds read low 0.998 | locus YEL037C, strain rad23, active compounds read low 1 | locus YEL061C, strain CIN8 (second series), active compounds read low 1.01 | locus YEL061C, strain CIN8, active compounds read low 0.979 | locus YER015W, strain faa2, active compounds read low 1.02 | locus YER016W, strain bim1, active compounds read low 1 | locus YER110C, active compounds read low 0.973 | locus YER111C, strain swi4, active compounds read low 1.01 | locus YER155C, strain BEM2 (second series), active compounds read low 1.01 | locus YER155C, strain BEM2, active compounds read low 1 | locus YER167W, strain BCK2, active compounds read low 1.01 | locus YFR010W, strain ubp6, active compounds read low 1.01 | locus YGL078C, strain dbp3, active compounds read low 0.974 | locus YGL086W, strain mad1, active compounds read low 0.979 | locus YGL167C, strain pmr1, active compounds read low 0.995 | locus YGL173C, strain kem1, active compounds read low 0.995 | locus YGL227W, strain vid30, active compounds read low 1 | locus YGL240W, strain doc1, active compounds read low 1.02 | locus YGL248W, strain PDE1, active compounds read low 0.967 | locus YGL253W, strain hxk2, active compounds read low 1.02 | locus YGR135W, strain pre9, active compounds read low 0.999 | locus YGR229C, strain SMI1, active compounds read low 0.99 | locus YGR252W, strain gcn5, active compounds read low 0.956 | locus YHR013C, strain ard1, active compounds read low 1.01 | locus YHR027C, strain rpn1, active compounds read low 0.999 | locus YHR030C, strain SLT2, active compounds read low 1 | locus YHR079C, strain IRE1 (second series), active compounds read low 0.991 | locus YHR079C, strain IRE1, active compounds read low 1.01 | locus YHR094C, strain hxt1, active compounds read low 0.978 | locus YHR129C, strain ARP1, active compounds read low 0.996 | locus YHR142W, strain chs7, active compounds read low 0.997 | locus YIL066C, strain RNR3, active compounds read low 0.969 | locus YIL073C, strain SPO22, active compounds read low 0.985 | locus YIL125W, strain kgd1, active compounds read low 0.975 | locus YIR030C, strain dcg1, active compounds read low 0.986 | locus YJL092W, strain hpr5, active compounds read low 1.01 | locus YJL095W, strain BCK1 (second series), active compounds read low 1 | locus YJL095W, strain BCK1, active compounds read low 0.975 and 1.03 | locus YJL115W, strain asf1, active compounds read low 1 | locus YJL129C, strain trk1, active compounds read low 0.999 | locus YJL134W, strain LCB3, active compounds read low 0.991 | locus YJL154C, strain vps35, active compounds read low 0.992 | locus YJL164C, strain tpk1, active compounds read low 1 | locus YJL166W, strain qcr8, active compounds read low 1 | locus YJL168C, strain set2, active compounds read low 0.976 | locus YJL187C, strain SWE1 (second series), active compounds read low 0.958 | locus YJL187C, strain SWE1, active compounds read low 1 | locus YJR043C, strain POL32, active compounds read low 0.944 | locus YJR066W, strain TOR1, active compounds read low 1 | locus YJR075W, strain HOC1, active compounds read low 0.993
